PubChem BioAssay (NCI)
Compounds without any hit were thinned out: in the full panel of roughly 79,000, 15% have a hit. Activity calls are given as the source filed them. Cut-off read from the data, not from the text of the source: active = growth inhibition above about 70%; inactive = the rest.

Legend:
[1] = NCI Yeast Anticancer Drug Screen. Data for the rad52 strain (AID 147);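 note: 0% = growth of vehicle-treated control cultures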; details: S. cerevisiae rad52 mutant growth inhibition, stronger effect = higher value
Method in brief: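 The repair-mutant yeast strain was incubated with compounds, then growth was read and inhibition derived relative to vehicle.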

[2] = NCI Yeast Anticancer Drug Screen. Data for the wt1 strain (AID 149);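 note: 0% = growth of vehicle-treated wt1 cultures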; details: S. cerevisiae wt1 strain (SPY 50644) growth inhibition, stronger effect = higher value
Method in brief: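 Measured: growth of wt1 yeast under compound versus vehicle treatment, reported as inhibition.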

[3] = NCI Yeast Anticancer Drug Screen. Data for the rad50EPP+ strain (AID 151);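 note: 0% = growth of vehicle-treated control cultures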; details: S. cerevisiae rad50 mutant strain, stronger effect = higher value
Method in brief: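 Vehicle-normalised growth inhibition; rad50EPP+ yeast strain, altered in DNA damage repair, compound-treated.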

[4] = NCI Yeast Anticancer Drug Screen. Data for the rad50 strain (AID 155);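 note: 0% = growth of vehicle-only cultures of the same strain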; details: S. cerevisiae rad50 strain growth inhibition, stronger effect = higher value
Method in brief: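 Growth of the mutant yeast was measured after compound exposure and referenced to vehicle-treated cultures.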

[5] = NCI Yeast Anticancer Drug Screen. Data for the mec2-1 strain (AID 157); details: S. cerevisiae mec2-1 strain, stronger effect = higher value
Method in brief: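 Mutant yeast (mec2-1) grown with compound; growth inhibition relative to vehicle control reported.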

[6] = NCI Yeast Anticancer Drug Screen. Data for the rad14 strain (AID 159);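 note: 0% = growth of vehicle-treated control cultures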; details: S. cerevisiae rad14 strain growth inhibition, stronger effect = higher value
Method in brief: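 Here, inhibition of yeast growth was measured after compound exposure, using a strain with a genetic defect in DNA damage repair and vehicle-treated cultures as the reference.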

[7] = NCI Yeast Anticancer Drug Screen. Data for the sgs1 mgt1 strain (AID 161);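 note: 0% = growth of cultures given vehicle only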; details: S. cerevisiae sgs1 mgt1 strain, stronger effect = higher value
Method in brief: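 This yeast growth screen uses a strain with defined DNA-repair lesions; compound-treated growth is compared with vehicle-treated growth.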

[8] = NCI Yeast Anticancer Drug Screen. Data for the cln2 rad14 strain (AID 165);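 note: 0% = growth equal to vehicle treated cultures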; details: S. cerevisiae cln2 rad14 strain, stronger effect = higher value
Method in brief: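 Readout is yeast growth inhibition versus vehicle-treated controls, using a strain with cln2 and rad14 alterations exposed to compound.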

[9] = NCI Yeast Anticancer Drug Screen. Data for the bub3 strain (AID 167); details: S. cerevisiae bub3 mutant strain, stronger effect = higher value
Method in brief: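 Whole-cell yeast assay. The mutant strain was incubated with compounds, and growth inhibition was determined by comparison with vehicle-treated cells.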

[10] = NCI Yeast Anticancer Drug Screen. Data for the wt2 strain (AID 169);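 note: 0% = growth of vehicle-treated yeast cultures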; details: S. cerevisiae wt2 strain growth inhibition, stronger effect = higher value
Method in brief: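 Against vehicle-treated controls, the growth of yeast exposed to each compound was compared, and the inhibition was recorded.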

[11] = NCI Yeast Anticancer Drug Screen. Data for the mlh1 strain (AID 171);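 note: 0% = growth of vehicle-treated control cultures of the same strain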; details: S. cerevisiae mlh1 strain growth inhibition, stronger effect = higher value
Method in brief: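 Measured: yeast growth. Reference: vehicle-treated controls. Organism: strain with a defined alteration affecting DNA damage repair or cell cycle control, treated with compound.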

[12] = NCI Yeast Anticancer Drug Screen. Data for the sgs1 strain (AID 173);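 note: 0% = growth of vehicle-only control cultures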; details: S. cerevisiae sgs1 mutant, stronger effect = higher value
Method in brief: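 Each compound was added to cultures of the altered yeast strain. Growth was recorded, and inhibition was derived by comparison with vehicle controls.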

[13] = NCI Yeast Anticancer Drug Screen. Data for the mlh1 rad18 strain (AID 175); details: S. cerevisiae mlh1 rad18 strain growth inhibition, stronger effect = higher value
Method in brief: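 Genetically defined yeast (DNA repair-deficient) exposed to compounds; growth inhibition determined relative to vehicle.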

[14] = NCI Yeast Anticancer Drug Screen. Data for the rad18 strain (AID 177); details: S. cerevisiae rad18 mutant growth inhibition, stronger effect = higher value
Method in brief: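 Vehicle-treated cultures served as the baseline for scoring compound-induced growth inhibition in DNA-repair-mutant yeast.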

[15] = NCI Yeast Anticancer Drug Screen. Data for the CLN2oe strain (AID 163);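 note: 0% = growth of vehicle-only control cultures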; details: S. cerevisiae CLN2oe strain, stronger effect = higher value
Method in brief: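 Compounds are applied to yeast harbouring a defined cell-cycle control change; reduced growth compared with vehicle-treated controls gives the value.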

[16] = at 5.0 µM (retest, dose inferred, filed as 0.5)
[17] = at 50.0 µM (retest, dose inferred, filed as 5.0)

Measured: growth inhibition

CC1=CCCC2C1(C)CCC(C)C2(C)Cc1cc(O)ccc1O (stereo not drawn)
inactive: [1]; at 1.2 µM 12% | [1]; at 3.7 µM 31% | [2]; at 1.2 µM -5% | [2]; at 3.7 µM 13% | [2]; at 11.0 µM 31% | [3]; at 1.2 µM -6% | [3]; at 3.7 µM 39% | [3]; at 11.0 µM 69% | [4]; at 1.2 µM -3% | [4]; at 3.7 µM 19% | [4]; [16] 22% | [4]; at 11.0 µM 51% | [5]; at 1.2 µM 5% | [5]; at 3.7 µM 17% | [5]; [16] 46% | [5]; at 11.0 µM 45% | [6]; at 1.2 µM 15% | [6]; at 3.7 µM 15% | [6]; at 11.0 µM 35% | [7]; [16] 39% | [8]; [16] 10% | [9]; at 1.2 µM 9% | [9]; at 3.7 µM 18% | [9]; [16] 44% | [9]; at 11.0 µM 60% | [10]; at 1.2 µM -28% | [10]; at 3.7 µM -7% | [11]; at 1.2 µM -1% | [11]; at 3.7 µM 19% | [11]; at 11.0 µM 38% | [12]; at 1.2 µM 4% | [12]; at 3.7 µM 31% | [14]; at 1.2 µM 1% | [14]; at 3.7 µM 24% | [14]; at 11.0 µM 66%
active: [1]; at 11.0 µM 70% | [1]; at 33.0 µM 98% | [1]; at 100.0 µM 93% | [2]; at 33.0 µM 98% | [2]; at 100.0 µM 96% | [3]; at 33.0 µM 86% | [3]; at 100.0 µM 88% | [4]; at 33.0 µM 98% | [4]; [17] 96% | [4]; at 50.0 µM 88.9% | [4]; at 100.0 µM 93% | [5]; at 33.0 µM 99% | [5]; [17] 97% | [5]; at 50.0 µM 90.6% | [5]; at 100.0 µM 95% | [6]; at 33.0 µM 98% | [6]; at 100.0 µM 94% | [7]; [17] 97% | [7]; at 50.0 µM 90.5% | [8]; [17] 97% | [8]; at 50.0 µM 88.5% | [9]; at 33.0 µM 99% | [9]; [17] 96% | [9]; at 50.0 µM 88.6% | [9]; at 100.0 µM 93% | [10]; at 11.0 µM 98% | [10]; at 33.0 µM 97% | [10]; at 100.0 µM 89% | [11]; at 33.0 µM 98% | [11]; at 100.0 µM 94% | [12]; at 11.0 µM 79% | [12]; at 33.0 µM 99% | [12]; at 100.0 µM 95% | [13]; [16] 83% | [13]; [17] 93% | [13]; at 50.0 µM 88% | [14]; at 33.0 µM 98% | [14]; at 100.0 µM 94%

COC(=O)c1cccc(C)c1C(=O)c1c(C)cc(C)cc1C
inactive: [1]; at 1.2 µM -1% | [1]; at 3.7 µM -1% | [1]; at 11.0 µM 4% | [1]; at 33.0 µM 28% | [2]; at 1.2 µM 0% | [2]; at 3.7 µM 1% | [2]; at 11.0 µM -2% | [2]; at 33.0 µM 5% | [2]; at 100.0 µM 53% | [3]; at 1.2 µM -6% | [3]; at 3.7 µM 6% | [3]; at 11.0 µM 5% | [3]; at 33.0 µM 26% | [4]; at 1.2 µM -1% | [4]; at 3.7 µM 1% | [4]; [16] -10% | [4]; at 11.0 µM 5% | [4]; at 33.0 µM 28% | [4]; [17] 52% | [4]; at 50.0 µM 15.5% | [5]; at 1.2 µM -3% | [5]; at 3.7 µM -1% | [5]; [16] 3% | [5]; at 11.0 µM 4% | [5]; at 33.0 µM 21% | [5]; [17] 59% | [5]; at 50.0 µM 22.8% | [6]; at 1.2 µM 0% | [6]; at 3.7 µM 0% | [6]; at 11.0 µM 5% | [6]; at 33.0 µM 20% | [6]; at 100.0 µM 47% | [7]; [16] -7% | [7]; [17] 25% | [7]; at 50.0 µM 25.1% | [15]; at 1.2 µM 3% | [15]; at 3.7 µM 2% | [15]; at 11.0 µM 2% | [15]; at 33.0 µM 11% | [15]; at 100.0 µM 42% | [8]; [16] -25% | [8]; [17] 15% | [8]; at 50.0 µM 25.2% | [10]; at 1.2 µM -3% | [10]; at 3.7 µM -3% | [10]; at 11.0 µM -4% | [10]; at 33.0 µM 9% | [10]; at 100.0 µM 50% | [11]; at 1.2 µM -1% | [11]; at 3.7 µM 2% | [11]; at 11.0 µM 6% | [11]; at 33.0 µM 19% | [11]; at 100.0 µM 59% | [12]; at 1.2 µM 1% | [12]; at 3.7 µM 3% | [12]; at 11.0 µM 7% | [12]; at 33.0 µM 25% | [12]; at 100.0 µM 65% | [13]; [16] 4% | [13]; at 50.0 µM 15.7% | [14]; at 1.2 µM 4% | [14]; at 3.7 µM 7% | [14]; at 11.0 µM 10% | [14]; at 33.0 µM 28% | [14]; at 100.0 µM 67%
active: [1]; at 100.0 µM 77% | [3]; at 100.0 µM 76% | [4]; at 100.0 µM 76% | [5]; at 100.0 µM 72% | [13]; [17] 82%

O=[N+]([O-])c1cccc2nc3ccccc3c(NCCc3cccc[n+]3[O-])c12
inactive: [1]; at 1.2 µM 15% | [1]; at 3.7 µM 47% | [2]; at 1.2 µM 0% | [2]; at 3.7 µM 1% | [2]; at 11.0 µM 11% | [2]; at 33.0 µM 27% | [3]; at 1.2 µM 21% | [3]; at 3.7 µM 43% | [4]; at 1.2 µM 10% | [4]; at 3.7 µM 30% | [4]; at 11.0 µM 68% | [5]; at 1.2 µM 2% | [5]; at 3.7 µM 18% | [5]; [16] 25% | [5]; at 11.0 µM 62%
active: [1]; at 11.0 µM 81% | [1]; at 33.0 µM 92% | [1]; at 100.0 µM 97% | [2]; at 100.0 µM 70% | [3]; at 11.0 µM 72% | [3]; at 33.0 µM 82% | [3]; at 100.0 µM 90% | [4]; [16] 70% | [4]; at 33.0 µM 88% | [4]; [17] 96% | [4]; at 50.0 µM 87.5% | [4]; at 100.0 µM 94% | [5]; at 33.0 µM 95% | [5]; [17] 98% | [5]; at 50.0 µM 83.2%
